E coli growth-1: reduces bacterial viability in AddAB counter-screen. E. coli V3065 growth, OD600 absorbance, 18 h. inhibition, % at 11.9 µM. 330,000 tested, 0.27% active;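 active = inhibition above the campaign's mean inhibition across all tested compounds plus 3 SD, cut at about 9.9% in these data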;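 note: uninfected addAB+ strain grown without phage in ampicillin broth; 0% = DMSO wells and 100% = ciprofloxacin 0.95 µg/ml wells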
AddAB inh: less growth of phage-infected E. coli with AddAB. E. coli expressing H. pylori AddAB, absorbance growth. inhibition, % at 11.9 µM. 330,000 tested, 0.29% active; in the data active = inhibition above about 12%;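 note: 0% = vehicle wells of infected cells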
phage Ecoli inh: E. coli growth loss with phage present; 360,000 tested, 0.26% active; growth absorbance; inhibition, % at 11.9 µM; in the data active = inhibition above about 11%
E coli growth-2: inhibitors of Escherichia coli growth. 330,000 tested, 0.21% active. OD600 absorbance (no concentration beside the values). AID 1053175. OD600, 23 h; hits give low values;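 active = OD600 absorbance below the run mean of sample wells minus 3.6 SD, in any replicate, cut at about 0.56 in these data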
Tat export inh: inhibitors of E. coli Tat protein transport; E. coli MC4100 TorA-mCherry Tat export, fluorescence; inhibition, % at 10 µM; 340,000 tested, 0.036% active; AID 488895;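 active = mean replicate inhibition at least 50% and at least half of replicates individually reaching 50%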;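 note: exported cargo escapes ClpAP degradation while cytoplasmic cargo is degraded and loses fluorescence; 0% = median of neutral control wells and 100% = median of NaSCN control wells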
AddAB confirm: growth loss of T4-infected E. coli expressing H. pylori AddAB, confirmed; shares compounds with AddAB inh; E. coli V3065 expressing H. pylori AddAB, T4 phage, OD; T4 phage with gene 2 nonsense mutations; inhibition, % at 11.9 µM; 880 tested, 64% active; AID 488942;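 active = mean inhibition above a set limit taken from the earlier primary screen, cut at about 13% in these data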;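 note: higher means less bacterial growth since AddAB block lets phage replicate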
RecBCD counter: counter-screen: growth loss of RecBCD+ E. coli with mutant T4 phage | shares compounds with AddAB inh | E. coli V66 + mutant T4 phage, OD growth | inhibition, % at 11.9 µM | 880 tested, 73% active | AID 488955;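 active = mean inhibition above the mean of solvent-only control wells plus 3 SD, cut at about 4% in these data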;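 note: optical density read after an 18 h incubation at 37 °C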
Bact viability: counter-screen: bacterial growth inhibition. 880 tested, 35% active. shares compounds with AddAB inh. inhibition, % at 11.9 µM. bacterial viability, absorbance (AddAB counterscreen). AID 488956; in the data active = inhibition above about 25%
The depositor's hits bear a star; / = no result shown. An excerpt weighted towards active compounds, which were near 0.5% of everything screened.

SMILES | E coli growth-1 | AddAB inh | phage Ecoli inh | E coli growth-2 | Tat export inh | AddAB confirm | RecBCD counter | Bact viability
COc1ccc(Cl)cc1C(=O)CSc1nc(N)cc(N)n1 | 97* | 98* | 3 | 0.67 | 3 | -1 | -1 | -3
O=C(NCCSc1c[nH]c2ccccc12)c1ccco1 | 27* | 81* | 2 | 0.71 | -9 | -1 | 2 | 1
CCOC(=O)C1CCN(C(=O)c2sc3ncn(CC(=O)N4CCCCC4)c(=O)c3c2C)CC1 | / | / | 2 | / | / | / | / | /
O=C(O)c1ccc(N/N=C/C=C/c2ccc([N+](=O)[O-])o2)cc1 | 9 | 14* | 8 | / | 1 | 31* | 4 | 9
CC(C)c1ccc(NC2CCCN(C(=O)c3ccc(Cn4cnnn4)cc3)C2)cc1 (stereo not drawn) | 1 | 3 | 0 | 0.69 | -17 | / | / | /
CCCCCNC(=O)c1cc(S(=O)(=O)N2CCCCC2)ccc1F | 0 | 1 | -1 | 0.68 | -7 | / | / | /
CCc1cccc2c(C(=O)C(NC(C)CC)c3ccccc3)c[nH]c12 (stereo not drawn) | 1 | 4 | 1 | 0.64 | 0 | / | / | /
O=c1c2cc(Br)ccc2nc(-c2ccc(Cl)cc2)n1O | -5 | -3 | -6 | 0.57 | -5 | / | / | /
C=CCCCCCCCCC(=O)N1CCN(c2cc3c(cc2F)c(=O)c(C(=O)O)cn3CC)CC1 | 35* | 41* | 3 | 0.3* | 8 | 98* | 4.0* | 72*
CCc1ccc(NC(=S)NCc2cccnc2)cc1 | 11* | 14* | 7 | 0.61 | -9 | 6 | 6.7* | 4
Cc1ccc(NC(=O)Cn2cnc3ccccc32)cc1C | 14* | 14* | 7 | 0.68 | -14 | 20* | 14* | 11
C=CCn1c(O)c(N=Nc2ccccc2O)c2ccccc21 | 11* | 18* | 7 | 0.62 | 2 | 81* | 4.6* | 19
CCn1nnc(-c2ccc(N)cc2)n1 | 1 | -1 | 3 | 0.68 | 0 | / | / | /
CN(C1CCCCC1)S(=O)(=O)c1ccc(NC(=O)c2ccc(Br)o2)cc1 | 0 | 2 | 4 | 0.74 | 6 | / | / | /
CSc1cccc(NC(=O)CCNC(=O)c2ccco2)c1 | 5 | 7 | 3 | 0.66 | 2 | / | / | /
Cc1ccc(NC(=O)CSc2n[nH]c(C)c2[N+](=O)[O-])cc1 | 7 | 14* | 9 | 0.68 | -3 | 2 | 4.7* | 2
CCOC(=O)/C=C/C(=O)OCC(=O)Nc1cccc(Cl)c1Cl | 76* | 97* | 4 | 0.65 | -28 | -1 | 0 | -4
COc1ccc(/C=C2\SC(=S)N(CCCC(=O)NNC(=O)c3ccccc3O)C2=O)cc1 | 0 | 5 | 6 | / | 3 | / | / | /
Cc1ccc(OCC(=O)Nc2ccc(S(=O)(=O)N3CCOCC3)cc2)c(Br)c1 | 0 | 4 | -1 | 0.74 | -11 | / | / | /
CSC(=S)N/N=C/c1ccc(N(C)C)cc1 | 7 | 16* | 3 | / | 5 | 53* | 7.4* | 30*
CC(=O)N1CCN(c2ccc(Oc3ccc([N+](=O)[O-])c(C(F)(F)F)c3)cc2)CC1 | 2 | 3 | / | 0.65 | -4 | / | / | /
Nc1ccc2ncccc2c1N | -5 | -2 | 2 | 0.66 | 4 | / | / | /
Cc1ccccc1C(=O)Nc1cc(S(=O)(=O)N2CCOCC2)ccc1N1CCN(C)CC1 | -2 | 4 | 1 | 0.68 | 4 | / | / | /
CCCCOC(=O)C(C)Oc1ccc(=O)n(-c2ccccc2)n1 (stereo not drawn) | 5 | 21* | 2 | 0.77 | -3 | 4 | 1 | -3
CCOc1ccc(NC(=O)CCNC(=O)c2ccco2)cc1 | 8 | 14* | 10 | 0.6 | -18 | 12 | 4.7* | 6
CC(C)Cc1ccc(CN2CCCC(NC(=O)c3ccoc3)C2)cc1 (stereo not drawn) | 13* | 14* | 4 | 0.61 | -4 | 10 | 5.4* | 9
O=C(COC(=O)c1ccc([N+](=O)[O-])s1)c1ccc[nH]1 | 9 | 12* | 3 | / | -9 | 68* | 3 | 10
O=C(COC(=O)CCN1C(=O)c2cccc([N+](=O)[O-])c2C1=O)NC1CCS(=O)(=O)C1 (stereo not drawn) | 0 | -1 | 2 | 0.68 | 1 | / | / | /
CCn1cc(C(=O)NCc2ccc3c(c2)OCO3)c(=O)c2cc(F)c(N3CCN(C(=O)c4ccco4)CC3)cc21 | 91* | 97* | 10 | 0.052* | 30 | 99* | 10* | 98*
